From PubChem BioAssay AID940 (Emory University Molecular Libraries Screening Center, 2007) come the findings set out here.

Molecules are shown by their SMILES. The whole screen tested about 260,000 compounds, of which about 2,200 (0.85%) were called active.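 The calls were made as follows: active = compounds whose cAMP rise, as percent of the full-agonist control response, exceeds 60; inactive = the rest.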 What follows is part of a selection rich in actives, with near analogues and random picks from the rest.

In the assay the target is Prostaglandin E2 receptor EP2 subtype (Homo sapiens) (UniProt P43116). As to the kind of experiment: modulation of human EP2 prostaglandin signaling – cell-based, HTRF cAMP, PGE2 stimulation, primary screen (AID 940).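 Also: rat C6 glioma line stably carrying human EP2 under a CMV promoter; the protocol text gives 20 µM as final concentration; 100% = response of wells given 1 µM PGE2.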 Particulars: EP2-expressing cells, cAMP HTRF FRET, PGE2 co-stimulation; at 25 µM; hits give high values. On the technique in general: In TR-FRET formats the signal depends on donor and acceptor labels being close together.
Sequence of Prostaglandin E2 receptor EP2 subtype (Homo sapiens) (P43116 whole entry, looked up): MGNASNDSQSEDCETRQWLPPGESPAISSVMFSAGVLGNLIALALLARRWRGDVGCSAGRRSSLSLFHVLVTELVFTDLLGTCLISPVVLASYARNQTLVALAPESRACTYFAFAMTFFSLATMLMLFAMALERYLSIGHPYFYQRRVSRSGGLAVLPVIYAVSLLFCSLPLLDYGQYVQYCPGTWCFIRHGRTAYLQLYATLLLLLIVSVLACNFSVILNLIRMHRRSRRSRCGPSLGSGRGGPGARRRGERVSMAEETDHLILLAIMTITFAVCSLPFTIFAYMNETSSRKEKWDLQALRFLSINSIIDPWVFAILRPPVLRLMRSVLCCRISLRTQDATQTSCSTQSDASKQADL
As to `Clc1c(-c2nnc(-c3ccc(N4CCOCC4)cc3)o2)sc2ccccc12`, the induction is -13.2% (inactive). Then `Cc1ccc2cc(C#N)c(SCC(=O)Nc3cccc(C)c3C)nc2c1`, with -15.3% (inactive); and `CCN(CC)c1nc2c(c(=O)n(C)c(=O)n2C)n1Cc1ccc(C)cc1`, with -126% (inactive). On to `CCN1c2ncccc2C(=O)NC12CCN(C(=O)c1cccc3c1C(=O)N(C)C3)CC2`, for which the induction is -5.04% (inactive). Then `Cc1ccc(OCCCn2c(=O)oc3ccccc32)cc1`, with -12.8% (inactive). Then `COCCNc1nnc(-c2ccccn2)s1`, with -12.4% (inactive).

On to `CC1CCCC(C)N1C(=O)[C@H]1C[C@@H](c2cccs2)NS(=O)(=O)N1C` (stereo not given in full), for which the induction is -34.9% (inactive). As for `CCc1nc(C)ccc1OCC(=O)N(CC)CC`, the figure is 8.52% (inactive); as for `CCc1ccc2[nH]c(=O)c(CN(Cc3ccc(F)cc3)Cc3nnnn3C(C)(C)C)cc2c1`, 62.5% (active). On to `O=C(Nc1cc(Cl)cc(Cl)c1)C1CCN(C(=O)c2cccs2)CC1`, for which the induction is -118% (inactive). Then `Cc1cc2ccccc2nc1SCC(=O)Nc1ccccc1F`, with 39.1% (inactive); and `COc1ccc2c(c1)C(C)=CC(C)(C)N2C(=O)CNCc1ccc2c(c1)OCO2`, with 62.2% (active).

Regarding `Cc1nn2c(c1-c1ccccc1)N=C(c1ccco1)CC2c1ccccc1` (stereo not given), the induction was 83.8% (active). Then `Cc1nn(CC(=O)Nc2ccc(C#N)cc2)c(C)c1[N+](=O)[O-]`, with 40.4% (inactive). Turning to `CSc1ncnc2sc(C)c(C)c12`, the induction was 68.5% (active). Then `COc1ccccc1Cc1nnc(NC(=O)c2cnc(SC)nc2)s1`, with -0.63% (inactive); and `CCCOc1ccc(C2C(C(=O)Nc3ccccc3OC)=C(C)Nc3ncnn32)cc1` (stereo not given), with 2.41% (inactive); and `Cn1c(=O)[nH]c(=O)c2c1nc(NCCCO)n2Cc1cccc2ccccc12`, with 22% (inactive).

As for `COC(=O)c1ccc(S(=O)(=O)NCc2ccccc2)n1C`, the induction was 70.4% (active). Consider `CC(C)n1c(SCC(=O)Nc2ccccc2N2CCCCC2)nc2c1c(=O)n(C)c(=O)n2C`, for which the induction was 9.15% (inactive).

For `O=Cc1ccc(Oc2cccc(C(F)(F)F)c2)nc1`, the induction is 16.6% (inactive). Then `O=C(CN1CCCCCC1)N1c2ccccc2Sc2ccc(C(F)(F)F)cc21`, with 41.5% (inactive); and `CCOC(=O)c1c(N)nn(C(=O)c2ccccc2)c1-c1ccccc1`, with 69.9% (active); and `c1ccc(C(c2nnnn2Cc2ccc3c(c2)OCO3)N2CCN(C3CCCCC3)CC2)cc1` (stereo not given), with -64.5% (inactive).

Take `CCC(=O)OCc1c(C(F)(F)F)nn(C)c1Oc1cccc(C(F)(F)F)c1`: the induction is 62.3% (active). Then `CCOC(=O)c1sc2nc(C)nc(SCC(N)=O)c2c1C`, with 9.11% (inactive). Then `CCOC(=O)C1=C(c2ccccc2)NC(=S)NC1c1ccc(Cl)cc1` (stereo not given), with 47.1% (inactive); and `COC(=O)c1ccc(S(=O)(=O)N(CCO)Cc2ccccc2)n1C`, with -22.6% (inactive). As for `COc1ccc(C)cc1N(CC(=O)NC1CCCC1)C(=O)c1snc(C(N)=O)c1N`, the induction was -63.9% (inactive). As for `Cn1c(=O)c2c(nc(N3CCN(c4ccccc4)CC3)n2CCC#N)n(C)c1=O`, the figure is -28.3% (inactive). As for `C/C(Cl)=C\CSc1nc(N2CCOCC2)c2c(c1C#N)CC(C)(C)OC2`, the figure is 67.7% (active); as for `CNC(=S)N(Cc1ccccc1)Cc1cc2cccc(C)c2[nH]c1=O`, -48.1% (inactive); as for `CCOC(=O)c1nnn(-c2nonc2OC)c1-c1ccccc1`, 11.4% (inactive). Then `NC(=O)c1nnn(-c2ccc(S(=O)(=O)N3CCCCC3)cc2)c1N`, with 11.5% (inactive). For `C=COCCNC(=O)C1CCN(c2nc3ccccc3n2CC)CC1`, the induction is -36.5% (inactive). As to `COc1ccccc1-c1ocnc1C(=O)Nc1ccc(N2CCC(C)CC2)c(C(N)=O)c1`, the induction was -7.54% (inactive).

In the case of `CCC(C)NC(=O)CSc1nc2cc3c(cc2cc1C#N)OCCO3` (stereo not given), the induction is 33.9% (inactive). As for `CC1=CC(C)(C)N(C(=O)CSc2nccn2C)c2cc(C)ccc21`, the induction was 43.9% (inactive). As to `Cc1nc2ccccc2c(C)c1C(=O)c1ccc(F)cc1`, the induction is 11.7% (inactive). Then `CC(=O)Nc1nonc1-c1nc2ccccc2n1Cc1ccccn1`, with 4.24% (inactive). As for `CCC(c1nnnn1C(C)(C)CC)N(Cc1cccs1)Cc1cc2ccc(C)c(C)c2[nH]c1=O` (stereo not given), the figure is 48.5% (inactive); as for `CCOc1ccc2[nH]c(=O)c(C(c3nnnn3CCOC)N3CCN(C)CC3)cc2c1` (stereo not given), -18.3% (inactive). As for `CS(=O)(=O)N1CCCc2cc(C(O)CN3CCN(c4cnccn4)CC3)ccc21` (stereo not given), the figure is -3.55% (inactive). Turning to `COc1cccc(NC(=O)C(C)Oc2ccccc2)c1` (stereo not given), the induction is 9.01% (inactive). As for `COc1ccc(CSc2nc(N3CCOCC3)c3c(c2C#N)CC(C)(C)OC3)cc1`, the figure is 37.4% (inactive); as for `COc1ccc(C2CC(c3cccs3)=NN2c2ccc(F)cc2)cc1OC` (stereo not given), 13.2% (inactive).

Consider `Cc1ccc(-c2c(C)[nH]n3c(=O)c4c(nc23)CCC4)cc1`, for which the induction is -89.9% (inactive). In the case of `Cc1ccccc1-c1n[nH]c(=S)n1/N=C/c1ccc(-c2ccccc2Br)o1`, the induction is 77% (active). Then `COc1ccc(NCc2nnc(SCC(=O)Nc3ccc(C)cc3)n2C)cc1`, with 8.87% (inactive); and `COC(=O)c1sccc1NC(=O)CCC1CCCC1`, with 11.9% (inactive). Turning to `O=c1c2ccccc2c(-c2ccccc2)nn1-c1ccccn1`, the induction was 11.6% (inactive). As for `Cc1ccc(CN(Cc2cc3cc4c(cc3[nH]c2=O)OCCO4)Cc2nnnn2C2CCCC2)cc1`, the figure is 2.08% (inactive); as for `O=C(CN1C(=O)C2CCCN2S(=O)(=O)c2ccccc21)NCCc1ccccc1` (stereo not given), -13.3% (inactive). Then `CCn1c(Cc2ccccc2)nnc1SCc1nc2ccccc2c(=O)[nH]1`, with 2.09% (inactive). As for `CCc1ccc2oc(=O)cc(CN3CCCCC3C)c2c1` (stereo not given), the figure is 64.2% (active).

In the case of `Cc1ccc2cc(C(c3nnnn3C3CCCC3)N3CCC(C)CC3)c(=O)[nH]c2c1C` (stereo not given), the induction is -2.6% (inactive). Then `O=C(NCc1ccco1)c1cc2sccc2n1Cc1ccc(F)cc1`, with 41.1% (inactive); and `Cc1ccc(NC(=O)CSc2nccc(=O)[nH]2)c(C)c1`, with -21.1% (inactive); and `Cc1ccc2[nH]c(=O)c(C(c3nnnn3Cc3ccc(F)cc3)N3CCCC3)cc2c1` (stereo not given), with -4.96% (inactive). For `Cc1ccc(NC(=S)N(Cc2ccco2)C(C)c2cccs2)cc1` (stereo not given), the induction is 44.2% (inactive). As for `COc1cc(CN2CCN(C(=O)c3cc(OC)c(OC)c(OC)c3)CC2)cc(OC)c1O`, the figure is -32.7% (inactive).

For `O=C(NCc1nc(-c2cccnc2)n[nH]1)C(c1ccccc1)C1CCCCC1` (stereo not given), the induction was 24.6% (inactive). Regarding `COc1cccc(CN2CCN(C(=O)c3ccccn3)[C@@H](C)C2)c1`, the induction was -14.5% (inactive). As for `COc1ccc(N2CCN(C(c3ccccc3)c3nnnn3Cc3cccs3)CC2)cc1` (stereo not given), the figure is 21.1% (inactive); as for `Cc1cc(-c2cncnc2C2CCCN(CC(=O)Nc3cc(C)on3)C2)on1` (stereo not given), 0.23% (inactive).

In the case of `Cc1cc(-c2cccs2)nc(-n2cccc2)n1`, the induction was 62.7% (active).

With `O=C(CCSc1nc(-c2ccc3c(c2)OCO3)cc(C(F)(F)F)n1)NCc1ccncc1`, the induction is -33.7% (inactive). As for `CCc1cc2ccccc2nc1SCC(=O)Nc1ccccc1Br`, the figure is 65.9% (active); as for `O=C(c1cccs1)N1CCCC(c2nc(-c3ccc(F)cc3)no2)C1` (stereo not given), -45.6% (inactive); as for `Cc1cccc(Cn2c(SCCO)nc3c2c(=O)n(C)c(=O)n3C)c1`, 25.1% (inactive).

With `CCn1c(COc2ccc(Br)cc2)nnc1SCC(=O)NCc1ccccc1`, the induction was 19.8% (inactive). Then `O=C(NCC1CCCO1)C(=O)Nc1cc(Cl)cc(Cl)c1` (stereo not given), with -89.4% (inactive); and `COc1ccc(CN2CCCCC2C)cc1OC` (stereo not given), with 1.32% (inactive).

As for `COc1ccc(OC)c(CC(=O)N2CCC(c3ccc4c(c3)OCO4)CC2)c1`, the induction was -2.54% (inactive).

Consider `COc1ccc(CN(Cc2cn[nH]c2-c2ccc(O)cc2)CC2CCCO2)cc1` (stereo not given), for which the induction was 18.7% (inactive).

In the case of `CCc1cc(N2C3CCC2CC(O)(c2ccco2)C3)n2nc3nc(C)cc(C)c3c2n1` (stereo not given), the induction is 13.8% (inactive). Then `CCOC(=O)c1c(C2CC2)csc1NC(=O)CSCc1c(C)noc1C`, with 75.9% (active). As for `Cc1nn(CC#N)c(=O)n1N(C)c1ncc(C(F)(F)F)cc1Cl`, the figure is 2.11% (inactive); as for `C=C(C)Cn1c(N2CCC(C)CC2)nc2c1c(=O)[nH]c(=O)n2C`, -6.93% (inactive); as for `Cc1cc(C)cc(NS(=O)(=O)c2ccc(Oc3ncc(C(F)(F)F)cc3Cl)cc2)c1`, 57.5% (inactive). Then `CN(C)Cc1ccc(F)cc1Sc1cc(Cl)ccc1Cl`, with 75.3% (active); and `CC(=O)NCC(O)c1ccc([N+](=O)[O-])cc1` (stereo not given), with 1.39% (inactive).

As for `CC(=O)c1ccc(S(=O)(=O)N2CCC(n3c(C)nc4cc(F)ccc43)CC2)cc1`, the induction is -40.5% (inactive). Turning to `O=C(COC(=O)c1ccccc1)Nc1ccccc1Sc1ccccc1`, the induction was 68.5% (active). Then `O=C(CSc1nnc2c(n1)[nH]c1ccc(F)cc12)Nc1cccc2ccccc12`, with -43.9% (inactive); and `CC(C)Cc1nc(N2CCOCC2)c(C#N)c2c1CCC2`, with 64% (active). Then `COCCNC(=O)Cn1nc2c(C)cc3cc(C)cc(C)c3n2c1=O`, with -32.1% (inactive). Then `Nc1nonc1-c1nc2ccccc2n1Cc1ccc(F)cc1`, with 28.5% (inactive).

As for `N#Cc1c(-c2ccc(F)cc2)cc(C2CC2)nc1SCC(=O)c1cccs1`, the induction is 63% (active). As for `COc1ccc(C2CC(c3cccs3)=Nc3ccccc3S2)cc1OC` (stereo not given), the figure is 61.9% (active).

Turning to `CCC(c1nnnn1C1CCCCC1)N(Cc1cccs1)Cc1cc2cc(C)cc(C)c2[nH]c1=O` (stereo not given), the induction is 75.2% (active).

Take `CN(C)CCCn1c(SCCN2C(=O)c3ccccc3C2=O)nc2ccccc2c1=O`: the induction is -26% (inactive). Then `c1ccc(C(c2ccccc2)N2CCN(Cc3nnnn3C3CCCCC3)CC2)cc1`, with 56.5% (inactive).

With `CCc1ccc(NC(=O)C2CCN(C(=O)c3cccs3)CC2)cc1`, the induction is 15.7% (inactive). Then `COc1ccc2[nH]cc(CCNC(=O)C3CCN(c4nc5ccccc5n4C)CC3)c2c1`, with -102% (inactive); and `O=c1oc2ccccc2cc1-c1csc(Nc2cccc(O)c2)n1`, with -123% (inactive). Then `CSc1nc2nc(-c3cccc(C(F)(F)F)c3)ccn2n1`, with 27.7% (inactive); and `COc1cccc(-c2nc3cc(C)ccc3o2)c1`, with 3.47% (inactive); and `Cc1nc2ccccc2c(-c2ccccc2)c1C(=O)c1ccccc1`, with 94.7% (active). `CCn1c(SCC(=O)Nc2cc(Cl)ccc2Cl)nc2sc(C)c(C)c2c1=O`: the induction is 8.59% (inactive).
